Results filed as inconclusive are left out. Where a call stands in place of a potency, no number is given. The source made the active and inactive calls. Unless noted, calls come from the whole dose curve.
Columns and labels:
[1] = target: Gonadotropin-releasing hormone receptor (Homo sapiens) (UniProt P30968); assay: Human gonadotropin-releasing hormone receptor (GnRHR) small molecule agonists, calcium flux assay in GnRHR-HEK293 cells (AID 1920063); note: nearly all actives have a fitted effect of over 35% in size
Procedure, shortened: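 Calcium-dye fluorescence, Ex/Em=480/540, recorded every 1 sec over 3 min after compound addition to GnRHR-HEK293 cells. Cells had been seeded 18 hours earlier and dye-loaded for 1 hour at 37 C. Fifteen concentrations, triplicates.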

[2] = G protein-coupled receptor (GPCR) small molecule agonists, calcium flux assay: HEK293 wild type cell line counter screen (AID 1920065)
Procedure, shortened: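 Agonist mode; 18 h seeding at 37 C, 1 h dye load at 37 C; compounds pinned from DMSO, ATP as positive control; kinetic fluorescence 480/540 nm, 3 min, 1 s reads; 15 concentrations, triplicate.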

[3] = p53 small molecule agonists, cell-based qHTS assay with human liver microsomes (AID 1963577);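 note: p53 response element beta-lactamase reporter cells with liver microsomes plus NADPH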
Procedure, shortened: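 With metabolic activation: human liver microsomes (0.5 mg/mL final) plus NADPH (0.5 mg/mL final) added alongside compounds to p53RE-bla cells; 16 h 37 C exposure; beta-lactamase read by LiveBLAzer fluorescence.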

[4] = p53 small molecule agonists, cell-based qHTS assay with rat liver microsomes (AID 1963578)
Procedure, shortened: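 Metabolic activation by rat liver microsomes and NADPH, each 0.5 mg/mL final, added right after compounds to p53RE-bla reporter cells (4,000/well, plated 5 h earlier). 16 h at 37 C, then LiveBLAzer substrate for 2 h at room temperature in the dark; fluorescence read-out.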

[5] = p53 small molecule agonists, cell-based qHTS assay with rat liver microsomes: qHTS cell viability counter screen (AID 1963580); note: nearly all actives have a fitted effect of over 45% in size
Procedure, shortened: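 Cytotoxicity counter screen: intracellular ATP read by CellTiter-Glo luminescence in the p53 reporter wells. HCT-116 p53RE-bla cells were treated for 16 h at 37 C alongside rat liver microsomes and NADPH, each 0.5 mg/mL final.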

[6] = p53 small molecule agonists, cell-based qHTS assay: qHTS cell viability counter screen (AID 1963581); note: nearly all actives have a fitted effect of over 45% in size
Procedure, shortened: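 Cytotoxicity read-out: ATP-based luminescence (CellTiter-Glo, 30 min RT) measured in the same wells as the p53 reporter assay, HCT-116 p53RE-bla cells, 16 h compound exposure at 37 C.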

[7] = p53 small molecule agonists, cell-based qHTS assay (AID 1963582; active = well fitted activation curve with a large enough effect in the signal ratio in the repeat runs, not every such curve was filed as active; the % refers to the signal ratio; note: potency is the fitted concentration of half-maximal effect)
Procedure, shortened: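 Fluorescence intensity read-out of a beta-lactamase reporter under a p53 response element. Cells were exposed to DMSO-dissolved compounds for 16 h at 37 C, then developed with FRET substrate for 2 h at RT.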

[8] = target: 5-hydroxytryptamine receptor 2A (Homo sapiens) (UniProt P28223); assay: 5-hydroxytryptamine receptor 2A (HTR2A) small molecule antagonists, cell-based qHTS assay (AID 1963586); note: nearly all actives have a fitted effect of over 45% in size
Procedure, shortened: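 CHO cells stably expressing human HTR2A were plated for 18 h at 37 C, then loaded with calcium dye for 1 h. Compounds were preincubated 5 min at room temperature before DOI (4 nM solution) was added. Kinetic fluorescence was read for 3 min.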

[9] = target: 5-hydroxytryptamine receptor 2A (Homo sapiens) (UniProt P28223); assay: 5-hydroxytryptamine receptor 2A (HTR2A) small molecule agonists, cell-based qHTS assay (AID 1963587); note: nearly all actives have a fitted effect of over 30% in size
Procedure, shortened: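 Kinetic calcium-flux fluorescence (2 min, 1 sec intervals) after compound addition in agonist mode. HTR2A-CHO cells were cultured 18 h, then dye-loaded 1 h at 37 C.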

[10] = target: Muscarinic acetylcholine receptor M1 (Homo sapiens) (UniProt P11229); assay: Cholinergic receptor muscarinic 1 (CHRM1) small molecule agonists, cell-based qHTS assay (AID 1963589); note: nearly all actives have a fitted effect of over 35% in size
Procedure, shortened: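 Calcium flux read-out: kinetic fluorescence at 1 sec intervals after pin-tool compound addition to dye-loaded CHRM1-CHO cells (human M1). Agonist mode; 15 concentrations tested in triplicate independent runs.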

[11] = cAMP Responsive Elements (CRE) small molecule agonists, cell-based qHTS assay (AID 1963590)
Procedure, shortened: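 Beta-lactamase reporter readout: LiveBLAzer B/G FRET substrate, 2 h at room temperature, added after 3 h compound treatment of CRE-bla HEK 293T cells at 37 C/5% CO2.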

[12] = target: Beta-2 adrenergic receptor (Homo sapiens) (UniProt P07550); assay: Adrenergic beta2 receptor (ADRB2) small molecule antagonists, cell-based qHTS assay (AID 1963592); note: nearly all actives have a fitted effect of over 50% in size; note: potency is the fitted concentration of half-maximal effect
Procedure, shortened: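 Assay format: CHO-ADRB2 cells, 18-20hr seeding at 37C/5% CO2, then compound plus 1nM isoproterenol agonist mix for 0.5hr RT. Homogeneous time-resolved fluorescence cAMP detection after 1hr, expressed as 665/615 nm ratio.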

[13] = target: D(2) dopamine receptor (Homo sapiens) (UniProt P14416); assay: Dopamine D2 receptor (DRD2) small molecule antagonists, cell-based qHTS assay (AID 1963595; active = well fitted inhibition curve with a large enough effect in the signal ratio in the repeat runs, with a control signal flat; the % refers to the signal ratio)
Procedure, shortened: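 HEK293 cells stably expressing DRD2 were preincubated with 0.1 mM Ro20-1724, then with compound for 10 min at room temperature. Cells were stimulated with 200 nM NKH477 plus 12 nM quinpirole for 30 min, and cAMP was read by HTRF.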

[14] = target: KiSS-1 receptor (Homo sapiens) (UniProt Q969F8); assay: Human kisspeptin (KISS1R) small molecule agonists, calcium flux assay in KISS1R-HEK293 cells (AID 1920064; active = well fitted activation curve with a large enough effect in the repeat runs)
Procedure, shortened: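 Calcium flux read-out: kinetic fluorescence at Ex/Em=480/540, 1 s intervals over 3 min, after pin-tool compound addition to dye-loaded KISS1R-HEK293 cells. Fifteen concentrations, triplicates.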

[15] = p53 small molecule agonists, cell-based qHTS assay with human liver microsomes: qHTS cell viability counter screen (AID 1963579); note: nearly all actives have a fitted effect of over 45% in size
Procedure, shortened: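 Metabolic activation used human liver microsomes and NADPH, both 0.5 mg/mL final, over 16 hours at 37 C on p53RE-bla cells (4,000/well). Cytotoxicity measured by CellTiter-Glo luminescence, 30 min at room temperature.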

[16] = cAMP Responsive Elements (CRE) small molecule antagonists, cell-based qHTS assay (AID 1963591; active = well fitted inhibition curve with a large enough effect in the signal ratio in the repeat runs, not every such curve was filed as active; the % refers to the signal ratio)
Procedure, shortened: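 HEK293T CRE-bla; 18 h preincubation; compound pin-transfer; NKH477 0.25 uM final, 3 h, 37 C; LiveBLAzer FRET substrate 2 h RT.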

[17] = target: D(2) dopamine receptor (Homo sapiens) (UniProt P14416); assay: Dopamine D2 receptor (DRD2) small molecule agonists, cell-based qHTS assay (AID 1963594); note: nearly all actives have a fitted effect of over 35% in size
Procedure, shortened: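 cAMP accumulation in DRD2-HEK293 cells measured by HTRF after 1 h detection; compounds added 10 min before NKH477 (200nM […]) forskolin-analogue stimulation, 30 min at room temperature, with Ro20-1724 present at 0.1 mM final.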

[18] = target: Muscarinic acetylcholine receptor M1 (Homo sapiens) (UniProt P11229); assay: Cholinergic receptor muscarinic 1 (CHRM1) small molecule antagonists, cell-based qHTS assay (AID 1963588); note: nearly all actives have a fitted effect of over 40% in size
Procedure, shortened: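 Compounds were tested at 15 concentrations in three independent runs. Dye-loaded CHRM1-CHO cells were exposed 5 min at room temperature before stimulation by acetylcholine added at 50nM. Intracellular calcium was read kinetically on FDSS for 3 min.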

[19] = target: Beta-2 adrenergic receptor (Homo sapiens) (UniProt P07550); assay: Adrenergic beta2 receptor (ADRB2) small molecule agonists, cell-based qHTS assay (AID 1963593);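 note: CHO cells stably overexpressing human ADRB2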
Procedure, shortened: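 CHO cells stably over-expressing ADRB2 were plated overnight at 37C, then dosed with compounds plus a stimulation mix containing 100uM IBMX and 25uM Ro-20-1724 for 0.5hr at room temperature. cAMP was measured by HTRF competition, 1hr.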

[20] = Nuclear factor erythroid 2-related factor 2/antioxidant responsive element (Nrf2/ARE) small molecule agonists: luciferase reporter gene qHTS assay in human keratinocytes (AID 1919969); note: nearly all actives have a fitted effect of over 35% in size

Beta-2 adrenergic receptor (Homo sapiens), sequence (P07550 whole entry, looked up): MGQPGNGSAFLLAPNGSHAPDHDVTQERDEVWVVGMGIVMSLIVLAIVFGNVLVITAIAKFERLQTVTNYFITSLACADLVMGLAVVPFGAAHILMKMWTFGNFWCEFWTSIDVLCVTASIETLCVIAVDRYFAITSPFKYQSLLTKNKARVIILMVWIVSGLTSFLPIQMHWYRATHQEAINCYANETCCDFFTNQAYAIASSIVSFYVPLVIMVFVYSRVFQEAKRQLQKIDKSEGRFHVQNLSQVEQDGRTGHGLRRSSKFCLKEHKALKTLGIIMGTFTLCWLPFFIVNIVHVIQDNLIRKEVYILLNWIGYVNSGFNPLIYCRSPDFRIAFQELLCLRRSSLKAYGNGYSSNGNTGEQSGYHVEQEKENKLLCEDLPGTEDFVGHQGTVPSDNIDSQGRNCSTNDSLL
Gonadotropin-releasing hormone receptor (Homo sapiens), sequence (P30968 whole entry, looked up): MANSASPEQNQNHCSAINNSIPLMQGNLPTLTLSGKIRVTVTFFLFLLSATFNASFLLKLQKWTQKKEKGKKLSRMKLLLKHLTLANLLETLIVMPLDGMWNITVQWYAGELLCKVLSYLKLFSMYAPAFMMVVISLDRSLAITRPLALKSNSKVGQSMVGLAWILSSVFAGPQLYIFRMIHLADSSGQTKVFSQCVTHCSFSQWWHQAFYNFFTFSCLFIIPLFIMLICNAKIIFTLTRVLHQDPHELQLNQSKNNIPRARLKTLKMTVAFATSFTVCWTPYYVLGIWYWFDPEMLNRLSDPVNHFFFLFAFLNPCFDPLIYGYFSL
Muscarinic acetylcholine receptor M1 (Homo sapiens), sequence (P11229 whole entry, looked up): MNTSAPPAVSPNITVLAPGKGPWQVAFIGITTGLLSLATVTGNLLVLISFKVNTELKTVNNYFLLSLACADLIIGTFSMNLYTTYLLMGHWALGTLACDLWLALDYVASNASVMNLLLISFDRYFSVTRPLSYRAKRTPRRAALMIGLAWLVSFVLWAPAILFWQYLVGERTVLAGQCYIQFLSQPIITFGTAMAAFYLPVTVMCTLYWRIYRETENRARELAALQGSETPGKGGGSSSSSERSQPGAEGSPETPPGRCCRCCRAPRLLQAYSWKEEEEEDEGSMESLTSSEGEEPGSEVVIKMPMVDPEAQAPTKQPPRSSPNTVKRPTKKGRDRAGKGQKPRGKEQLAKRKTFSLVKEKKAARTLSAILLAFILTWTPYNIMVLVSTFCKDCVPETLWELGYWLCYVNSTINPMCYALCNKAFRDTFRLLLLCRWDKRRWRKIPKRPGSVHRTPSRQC
5-hydroxytryptamine receptor 2A (Homo sapiens), sequence (P28223 whole entry, looked up): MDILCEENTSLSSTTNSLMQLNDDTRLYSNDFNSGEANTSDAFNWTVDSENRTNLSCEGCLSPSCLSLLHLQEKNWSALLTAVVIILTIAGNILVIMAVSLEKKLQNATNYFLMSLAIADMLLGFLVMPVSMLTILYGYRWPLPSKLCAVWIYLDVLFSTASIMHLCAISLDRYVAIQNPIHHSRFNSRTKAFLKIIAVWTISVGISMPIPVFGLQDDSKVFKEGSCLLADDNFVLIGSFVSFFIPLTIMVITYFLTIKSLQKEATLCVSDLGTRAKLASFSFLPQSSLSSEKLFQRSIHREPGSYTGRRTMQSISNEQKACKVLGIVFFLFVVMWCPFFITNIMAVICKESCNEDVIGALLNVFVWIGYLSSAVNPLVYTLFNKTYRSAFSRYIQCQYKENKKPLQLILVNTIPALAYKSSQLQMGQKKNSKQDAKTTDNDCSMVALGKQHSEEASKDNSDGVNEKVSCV
KiSS-1 receptor (Homo sapiens), sequence (Q969F8 whole entry, looked up): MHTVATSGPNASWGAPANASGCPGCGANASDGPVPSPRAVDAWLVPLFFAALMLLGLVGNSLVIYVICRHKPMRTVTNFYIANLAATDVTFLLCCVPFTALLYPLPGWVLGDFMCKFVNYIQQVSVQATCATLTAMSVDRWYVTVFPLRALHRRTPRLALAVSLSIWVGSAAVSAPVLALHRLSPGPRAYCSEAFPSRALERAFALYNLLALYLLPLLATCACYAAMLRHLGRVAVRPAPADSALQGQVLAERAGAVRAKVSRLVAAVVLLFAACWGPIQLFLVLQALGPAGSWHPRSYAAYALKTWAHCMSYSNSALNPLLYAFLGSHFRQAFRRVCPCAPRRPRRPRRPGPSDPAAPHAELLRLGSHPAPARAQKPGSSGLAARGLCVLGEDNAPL
D(2) dopamine receptor (Homo sapiens), sequence (P14416 whole entry, looked up): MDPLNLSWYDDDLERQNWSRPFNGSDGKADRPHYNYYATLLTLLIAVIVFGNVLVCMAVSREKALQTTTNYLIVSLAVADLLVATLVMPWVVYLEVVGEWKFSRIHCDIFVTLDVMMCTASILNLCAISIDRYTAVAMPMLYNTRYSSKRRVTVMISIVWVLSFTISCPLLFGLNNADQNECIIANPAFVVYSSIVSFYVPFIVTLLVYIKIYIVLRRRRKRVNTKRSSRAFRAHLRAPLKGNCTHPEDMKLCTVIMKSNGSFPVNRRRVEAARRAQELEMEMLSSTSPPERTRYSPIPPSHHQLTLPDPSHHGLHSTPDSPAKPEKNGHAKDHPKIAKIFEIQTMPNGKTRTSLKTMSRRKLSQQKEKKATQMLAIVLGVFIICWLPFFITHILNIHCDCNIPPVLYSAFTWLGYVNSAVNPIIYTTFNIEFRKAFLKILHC

Row | SMILES | Potency [1] | outcome [2] | Potency [3] | Potency [4] | Potency [5] | Potency [6] | Potency [7] | Potency [8] | Potency [9] | Potency [10] | Potency [11] | Potency [12] | Potency [13] | outcome [14] | Potency [15] | Potency [16] | Potency [17] | Potency [18] | Potency [19] | Potency [20]
1 | O=S1(=O)c2cccc3cccc(c23)N1CCCN1CCN(c2ccc(F)cc2)CC1 | inactive | inactive | inactive | inactive | inactive | inactive | inactive | inactive | inactive | inactive | inactive | 33.5 µM (active) | inactive |  |  |  |  |  |  | 
2 | Cc1ccc(NC(N)=O)cc1 |  | inactive | inactive | inactive | inactive | inactive | inactive | inactive | inactive | inactive |  | inactive | inactive | inactive | inactive | inactive | inactive |  |  | 
3 | N=C1N=C(N)c2ccccc21 |  |  |  | inactive | inactive | inactive | 36.3 µM (active) | inactive | inactive | inactive |  | inactive | inactive |  | inactive | inactive | inactive | inactive |  | 
4 | CCC(=O)Oc1ccc2c(c1)CC[C@@H]1[C@@H]2CC[C@@]2(C)[C@H]1C[C@@H](OC(=O)CC)[C@@H]2OC(=O)CC | inactive | inactive | inactive |  | inactive | inactive | inactive | inactive | inactive | inactive |  | inactive | inactive | inactive | inactive |  |  |  |  | 
5 | Cc1nc(C2CCCCC2)c(-c2ccc(S(N)(=O)=O)c(F)c2)o1 |  | inactive |  | inactive | inactive | inactive | inactive | inactive |  | inactive |  | inactive | inactive | inactive | inactive |  | inactive | inactive | inactive | 
6 | COS(=O)(=O)C(F)(F)F | inactive | inactive | inactive | inactive |  | inactive | inactive | inactive |  | inactive | inactive | inactive |  | inactive |  | inactive | inactive |  |  | 
7 | CCOC(=O)COC(=O)c1ccccc1C(=O)OCC | inactive |  | inactive | inactive | inactive | inactive | inactive | inactive | inactive | inactive |  | inactive | inactive | inactive | inactive |  | inactive |  |  | 
8 | O=C(O)CC(C(=O)O)S(=O)(=O)O (stereo not given) |  | inactive | inactive | inactive | inactive | inactive | inactive | inactive | inactive | inactive | inactive | inactive | inactive | inactive |  | inactive | inactive | inactive |  | 
9 | CCOc1ccc2ccccc2c1C(=O)N[C@@H]1C(=O)N2[C@@H]1SC(C)(C)[C@@H]2C(=O)O | inactive |  |  | inactive | inactive | inactive | inactive | inactive | inactive |  | inactive | inactive | inactive | inactive | inactive | inactive | inactive | inactive |  | 
10 | CC(C)=CCOC(=O)c1ccccc1 | inactive | inactive | inactive | inactive | inactive | inactive | inactive | inactive | inactive | inactive | inactive | inactive | inactive | inactive | inactive |  | inactive | inactive | inactive | inactive

Source: PubChem BioAssay (Tox21)
